HP1b chromo inh = HP1-beta chromodomain-methylated histone interaction inhibition | AID 540317 | AlphaScreen HP1-beta / biotin-H3K9me3 peptide binding | P83916 | Potency, µM (top dose mostly 114 µM), inactives show top-dose activity change, negative = inhibition, usual class: inhibitors | actives 0.56% (n = 390,000); note: potency is the fitted concentration of half-maximal effect; nearly all actives have a fitted effect of over 70% in size
Target sequence (P83916 whole entry, looked up): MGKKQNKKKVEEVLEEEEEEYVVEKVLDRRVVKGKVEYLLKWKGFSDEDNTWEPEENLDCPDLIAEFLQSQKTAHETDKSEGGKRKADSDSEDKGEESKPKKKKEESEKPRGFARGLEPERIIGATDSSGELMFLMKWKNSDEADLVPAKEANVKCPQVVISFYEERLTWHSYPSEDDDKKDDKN
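HP1-beta protein (50 nM final) preincubated 30 min at room temperature with biotinylated H3(1-18)K9me3 peptide (50 nM) in PBS pH 7.4, 0.01% Tween-20, then compound added for 30 min. AlphaScreen streptavidin donor/nickel chelate acceptor beads (10 ug/mL final), 30 min dark, luminescence read.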
JMJD2A Tudor inh = JMJD2A Tudor domain (human) inhibition. O75164. AlphaScreen JMJD2A-Tudor / H3K4me3 peptide binding. Potency, µM (highest dose often 114 µM), without a hit: top-dose activity change, negative = inhibition, usual class: inhibitors. actives 4.4% (n = 390,000). AID 504339; note: potency is the fitted concentration of half-maximal effect; % is set by controls: 0 for no effect and ±100 for the full control effect; nearly all actives have a fitted effect of over 50% in size
G9a block = blocks human histone lysine methyltransferase G9a; Potency, µM (highest dose often 102 µM), inactives show at the highest dose activity, negative = inhibition, usual class: inhibitors; G9a H3K9 monomethylation, AlphaScreen, 2 h; actives 8.8% (n = 350,000); Q96KQ7; note: potency is the fitted concentration of half-maximal effect; % is set by controls: 0 for no effect and ±100 for the full control effect; nearly all actives have a fitted effect of over 75% in size
Target sequence (Q96KQ7 913-1193 limits assumed): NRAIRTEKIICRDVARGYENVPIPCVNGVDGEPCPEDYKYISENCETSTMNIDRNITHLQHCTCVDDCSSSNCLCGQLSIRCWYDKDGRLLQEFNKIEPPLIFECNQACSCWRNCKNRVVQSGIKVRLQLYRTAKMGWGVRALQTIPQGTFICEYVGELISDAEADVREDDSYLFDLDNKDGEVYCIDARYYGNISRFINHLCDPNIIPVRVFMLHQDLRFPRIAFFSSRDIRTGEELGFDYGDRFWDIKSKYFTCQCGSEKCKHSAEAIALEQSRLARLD
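Enzyme 20 nM + cpd, 15 min RT; add b-H3K9 pep 500 nM / SAM 20 uM; 2 h RT; anti-H3K9me1 Ab 0.5 ug/mL + SA donor / anti-rabbit acceptor beads 20 ug/mL each, 10 min; AlphaScreen read.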
Six1-Eya2 blk = Six1/Eya2 interaction inhibition | AlphaScreen GST-Six1/His-Eya2 binding, biochemical; hits give low values | activity change, % (concentration not given with the values) | actives 0.56% (n = 360,000) | AID 651725; in the data active = activity change below about -65%; inconclusive = mostly about -30% to -63%; note: % is set by controls: 0 for no effect and ±100 for the full control effect
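AlphaScreen luminescence read after one hour at 37 °C in darkness. Pin-transferred compounds met GST-Six1 and His-Eya2 protein (5X stock 250 nM/500 nM) plus glutathione donor and Ni-chelate acceptor beads (5X, 50 ug/mL).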
BAZ2B inh = blocks human BAZ2B; AlphaScreen BAZ2B-H3K14Ac peptide displacement; Potency, µM (top dose mostly 114 µM), without a hit: top-dose activity change, negative = inhibition, actives largely listed as inhibitors; actives 4.4% (n = 360,000); AID 504333; note: potency is the fitted concentration of half-maximal effect; % is set by controls: 0 for no effect and ±100 for the full control effect; nearly all actives have a fitted effect of over 60% in size
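Complex of BAZ2B and biotin-H3K14Ac (50 nM apiece) forms over 30 min at RT, then faces library compounds up to 110 uM for another 30 min; AlphaScreen beads added, 20 min dark incubation, luminescence read.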
CtBP-E1A inh = inhibitors of CtBP/E1A interaction; AID 651724; AlphaScreen GST-E1A/His-CtBP binding, 1536-well; hits give low values; actives 0.49% (n = 340,000); activity change, % (concentration not given with the values); in the data active = activity change below about -65%; inconclusive = mostly about -30% to -63%; note: % is set by controls: 0 for no effect and ±100 for the full control effect
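Steps: dispense buffer (Tris pH 8.0, NaCl 300 mM, TCEP 1 mM, BSA, Tween 20); add 5X protein mix (GST-E1A, His-CtBP, 125 nM each); pin 23 nL compound; 2 h at 37 °C, dark; add 5X beads (50 ug/mL); 1 h; read.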
Active calls of the source: *; ? = inconclusive; nt = no result shown; ! = a repeat was not active; [ ] = dose if it differs, or a comment. Hits are enriched below; roughly 10% of the tested compounds scored in any of these assays. Unless noted, calls come from the whole dose curve; as a rule, active = well fitted inhibition curve with a large enough effect; inconclusive = small, poorly fitted or top-dose-only effect; inactive = no such curve, though single readings can be large or run the other way.

SMILES	HP1b chromo inh	JMJD2A Tudor inh	G9a block	Six1-Eya2 blk	BAZ2B inh	CtBP-E1A inh
CC(C)CCNC(=O)c1ccc2c(c1)NC(=O)C(C(C)C)N2 (stereo not drawn)	37%	-17%	-44%[59 µM]	nt	0%	nt
CCn1cc(C(=O)O)c(=O)c2cnc(N3CCN(C(=S)NC(=O)c4ccc(Cl)cc4)CC3)nc21	50%	-3%[11.4 µM]	?	-2	-13%	-6
CC(C)CN(C(=O)/C=C/c1nc2ccccc2s1)C1CCS(=O)(=O)C1 (stereo not drawn)	0%	-21%	56µM*	4	3%	-1
O=C(COC(=O)/C=C/c1ccco1)NCc1ccc(Cl)cc1Cl	18%	-8%	nt	-4	nt	nt
CCN(CC)c1ccc(NC(=O)C2CCCC2)cc1	-19%	?	45µM*	-15	?	-13
Cc1cccc(N=C2NC(=O)S/C2=C\c2ccco2)c1	-21%	40µM*	22µM*	-22	?	-12
COc1ccc(CNc2ccncc2)c(OC)c1OC	52%	-6%	nt	-3	nt	6
NC(=O)N=Nc1c(O)[nH]c2ccc([N+](=O)[O-])cc12	30%	-22%	nt	?	-13%	-72*
COc1ccc(CCNC(=O)c2ccc(-n3c(C)cc4c3CCC(C)C4)cc2)cc1OC (stereo not drawn)	-10%	-27%	-33%[59 µM]	nt	-21%	nt
Cc1cc(Cl)ccc1Nc1nc(NCc2ccco2)nc2nccnc12	26%	-13%	nt	nt	nt	nt
COCCN1C(=O)c2oc3ccccc3c(=O)c2C1c1ccc(C(=O)OC)cc1 (stereo not drawn)	64%	-8%	-2%[59 µM]	5	-2%	-7
COc1ccc(OC(=O)C(C)N2C(=O)c3ccccc3C2=O)cc1 (stereo not drawn)	58%	3%	-1%	-10	0%	6
O=C(CCl)Nc1sccc1C(=O)c1ccccc1	7%	-20%	nt	5	nt	-5
COc1cccc(N2CCN(C(=O)c3c4c(nc5ccccc35)C(=O)N(C3CCCCC3)C4)CC2)c1	-12%	-36%	3%[59 µM]	nt	-26%	nt
Cc1c(C(=O)O)c(O)cc2c1C(=O)c1c(O)c([C@@H]3O[C@H](CO)[C@@H](O)[C@H](O)[C@H]3O)c(O)c(O)c1C2=O	?	25µM*	nt	?	nt	-2
O=P(O)(O)C(O)(Cc1cccnc1)P(=O)(O)O	nt	nt	18µM*	nt	nt	nt
Cc1ccc(C(=O)Nc2ccccc2C(=O)O)cc1S(=O)(=O)NC1CCCCC1	24%	-21%	71µM*	-3	56µM*	-7
Nc1nonc1-c1nc2ccccc2n1CC(=O)N/N=C/c1ccc(-c2ccccc2C(=O)O)o1	8%	-8%[11.4 µM]	45µM*	?	50µM*	nt
CCOC(=O)c1oc2ccccc2c1CN1CCN(c2ccccc2)CC1	-17%	79µM*	?	?	56µM*	-22
COc1ccc(S(=O)(=O)NCCc2cn3ccsc3n2)cc1OC	19%[57 µM]	4%	-3%[59 µM]	nt	1%	nt
CC(=O)N1CCN(c2ccc(Oc3ccc([N+](=O)[O-])c(C(F)(F)F)c3)cc2)CC1	-36%	?	50µM*	-18	?	-17
CCOC(=O)c1ccc(NC(=O)c2nsc3ccccc23)cc1	86%	64%	3.2µM*	nt	50%	nt
Cc1ccc(Cl)cc1N1CCN(C(=O)CCS(=O)(=O)c2cc(Br)cc3c2N(C(=O)C2CC2)CC3)CC1	17%	-18%	-30%[59 µM]	nt	-20%	nt
COCCn1c(-c2ccccc2F)n[nH]c1=S	44%	35µM*	?	0	22%	2
Cn1c(CCNC(=O)c2ccc(Cl)cc2)n[nH]c1=S	23%	10µM*	-26%[12.7 µM]	1	-1%[57.1 µM]	2
SMILES	HP1b chromo inh	JMJD2A Tudor inh	G9a block	Six1-Eya2 blk	BAZ2B inh	CtBP-E1A inh
COc1ccccc1/C=C1/C(=O)N(c2ccccc2)N=C1C	-19%[57 µM]	?	?	1	?	2
CCOc1ccc(NC(=O)C2CCCN(S(=O)(=O)c3c(C)noc3/C=C/N(C)C)C2)cc1 (stereo not drawn)	19%	-32%	-6%[59 µM]	nt	-26%	nt
CN1CCN(CC(=O)c2ccccc2F)CC1	?	6.3µM*	4.5µM*	6	22µM*	6
CCCc1nc(C)cc(N2CCN(c3ccccc3)CC2)n1	47%	-20%	50µM*	13	-33%	3
Cc1cc(C)c(Cn2cnc3ccccc32)c(C)c1	37%	-10%	45µM*	-9	-17%	-5
O=C1C(Cl)=C(N2CCCCC2)C(=O)C(Cl)=C1c1cnc(N2CCCCC2)s1	?	8.9µM*	2.2µM*	-8	45µM*	-2
CCn1c(C)c(C)c2cc(C(=O)Nc3cccc(Cl)c3)ccc21	-8%	-31%[57.1 µM]	79µM*	-1	-11%[57.1 µM]	-6
Cc1nnc(SCC(=O)Nc2cccc(S(=O)(=O)N3CCCCC3)c2)s1	13%	-11%	10%[2.33 µM]	0	-3%	nt
Cc1cccc(C)c1N1C(=O)CC(N2CCN(S(=O)(=O)c3ccccc3F)CC2)C1=O (stereo not drawn)	31%	-17%	nt	6	nt	nt
Cc1ccccc1-n1nc2c(c1NC(=O)c1c(-c3ccccc3Cl)noc1C)CSC2	6%	-19%	-3%	-6	-8%	5
CCc1ccc(NC(=O)C(C)OC(=O)c2cccc(S(=O)(=O)N3CCc4ccccc4C3)c2)cc1 (stereo not drawn)	28%	-19%	7.9µM*	-3	15%	7
CN1CCC(=NNC(=O)C(=O)Nc2cccc(Br)c2)CC1	5%	22µM*	-5%[59 µM]	-2	-27%	-18
CC1CCC(=NNc2ccc(C(F)(F)F)cc2[N+](=O)[O-])CC1 (stereo not drawn)	?	40µM*	3.5µM*	?	10µM*	-6
O=[N+]([O-])c1cc2c(cc1CN1CCN(c3ccccc3F)CC1)OCO2	9%	-31%	-19%[59 µM]	-16	56µM*	-16
CCOC(=O)N1CCN(c2ncnc3c2[nH]c2ccc(OC)cc23)CC1	22%	-7%	15%[2.33 µM]	-12	4%	-13
Cc1cc2nc(N3C(=O)CNC3=S)sc2cc1C	29%	-20%	1%	-1	45µM*	0
Cc1ccc(NC(=O)CSc2nc(=O)n(Cc3ccccn3)c3c2CCC3)cc1F	22%	-8%	-5%[59 µM]	nt	-3%	nt
C[C@H](N)CCP(=O)(O)O	nt	nt	39%[59 µM]	nt	nt	nt
Cc1ccc(CCNC(=O)C2CCCN(Cc3nc(-c4cccc(Cl)c4)oc3C)C2)cc1 (stereo not drawn)	-10%	-30%	-33%[59 µM]	nt	-20%	nt
O=C(CSc1ncccc1C(=O)O)NC12CC3CC(CC(C3)C1)C2	27%	2%	32µM*	17	?	-12
O=C(NCc1ccc(Cl)cc1)c1ccc(Br)o1	22%	-23%	18µM*!	9	11%	nt
O=C(CCCN1C(=O)/C(=C/c2cccs2)SC1=S)NNC(=O)c1ccncc1	32%	-11%	-34%	-13	?	-6

From PubChem BioAssay
